Compound activity deposited in PubChem by Broad Institute.
IDE exosite inh: exo-site inhibitors of human insulin-degrading enzyme; P14735; z-score at 20 µM; actives 6.3% (n = 17,000); purified IDE, FL-6b probe fluorescence polarization; stronger effect = lower value;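 active = z-score of -3 or lower, meaning strong loss of probe binding signal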;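 also: His-tagged human IDE residues 42-1019 made in E. coli with 30 nM FL-6b probe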
Target sequence (P14735 42-1019 limits assumed): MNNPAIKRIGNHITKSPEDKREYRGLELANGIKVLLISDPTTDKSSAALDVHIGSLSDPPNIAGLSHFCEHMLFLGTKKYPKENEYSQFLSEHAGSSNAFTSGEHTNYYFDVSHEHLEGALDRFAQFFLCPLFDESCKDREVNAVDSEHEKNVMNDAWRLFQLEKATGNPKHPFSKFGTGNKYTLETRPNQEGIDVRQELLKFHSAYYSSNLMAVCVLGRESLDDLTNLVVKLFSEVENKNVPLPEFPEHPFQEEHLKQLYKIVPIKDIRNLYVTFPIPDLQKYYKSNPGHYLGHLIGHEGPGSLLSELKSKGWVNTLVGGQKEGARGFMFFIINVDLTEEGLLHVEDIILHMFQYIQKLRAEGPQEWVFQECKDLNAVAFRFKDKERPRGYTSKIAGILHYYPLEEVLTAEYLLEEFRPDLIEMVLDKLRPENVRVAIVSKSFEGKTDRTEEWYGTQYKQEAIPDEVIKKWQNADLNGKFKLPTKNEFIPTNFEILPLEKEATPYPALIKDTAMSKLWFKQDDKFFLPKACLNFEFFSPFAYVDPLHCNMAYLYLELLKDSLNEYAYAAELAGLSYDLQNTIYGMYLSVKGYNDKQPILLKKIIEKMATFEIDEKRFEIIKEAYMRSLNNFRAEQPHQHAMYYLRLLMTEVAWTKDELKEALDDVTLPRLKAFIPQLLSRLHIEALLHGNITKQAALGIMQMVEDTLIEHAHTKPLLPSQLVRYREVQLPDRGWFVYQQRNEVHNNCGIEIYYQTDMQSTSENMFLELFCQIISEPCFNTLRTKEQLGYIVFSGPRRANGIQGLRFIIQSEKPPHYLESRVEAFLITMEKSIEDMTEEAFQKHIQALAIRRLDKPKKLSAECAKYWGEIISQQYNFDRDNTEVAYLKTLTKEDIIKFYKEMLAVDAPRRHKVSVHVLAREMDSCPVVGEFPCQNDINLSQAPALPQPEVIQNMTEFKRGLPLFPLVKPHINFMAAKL
* marks the source's active call; other numbers are inactive results; ! = not confirmed by another sample. This is one part of a sample in which hits are shown more often than they occur.

SMILES | IDE exosite inh
COc1ccc2c3c(n(C)c2c1)[C@@H](CO)N(C)CC31CN(C(=O)Nc2c(C)noc2C)C1 | 0.18
COCC(=O)N1CCCCN2[C@H](CO)[C@H](c3ccc(-c4ccc(OC)cc4)cc3)[C@@H]2C1 | -0.47
O=C(Nc1cccc(F)c1)N1[C@@H]2CNC[C@H]1C2c1ccc(-c2cncnc2)cc1 (stereo partly drawn) | -2.7
C[C@@H]1CC=CC[C@H](c2cccc(Cl)c2)NC(=O)[C@@H](Cc2ccccc2)N(C)C(=O)c2ccccc2O1 (mixture of isomers) | 0.78
O=C(c1ccccc1F)N1CC(=O)N2[C@H](CO)[C@H](c3ccc(-c4ccccc4)cc3)[C@@H]2C1 | 0.12
O=C(c1ccncc1)N1CC(=O)N2[C@H](CO)[C@H](c3ccc(-c4cccnc4)cc3)[C@@H]2C1 | 1.6
COc1ccc(-c2ccc(C3[C@H]4CNC[C@@H]3N4S(=O)(=O)Cc3ccccc3)cc2)cc1 (stereo partly drawn) | 0.067
CC(=O)N(C)C[C@@H]1[C@@H](c2ccccc2)[C@H](CO)N1C(=O)C1CCC1 | 1.8
N#C[C@H]1[C@H](c2ccc(-c3ccccc3F)cc2)[C@@H](CO)N1C(=O)c1ccccn1 | 0.88
CN(C)C(=O)c1cccc(-c2ccccc2[C@@H]2[C@@H](C#N)N(C(=O)C3CCC3)[C@H]2CO)c1 | 1.1
CN(C)CC#Cc1ccc([C@@H]2[C@H](CO)N3C(=O)CN(C(=O)Cc4ccccc4)C[C@@H]23)cc1 | 1
O=C(NC1CCCC1)N1CCCCN2[C@H](CO)[C@@H](c3ccc(-c4cccnc4)cc3)[C@@H]2C1 | -1.3
CO[C@@H](C(=O)N(C)C[C@H]1OCc2ccccc2-c2ccccc2C(=O)N([C@@H](C)CO)C[C@@H]1C)c1ccccc1 | -1
C[C@@H]1CN([C@H](C)CO)C(=O)c2cc(/C=C/c3ccccc3)cnc2O[C@@H]1CN(C)S(=O)(=O)c1ccccc1F | -2.1
Cc1ccc(-c2ccc([C@H]3[C@H](CO)N4C(=O)CN(C(=O)c5ccncc5)C[C@@H]34)cc2)cc1 | -3.2*
COc1cccc(S(=O)(=O)N2[C@@H]3CNC[C@H]2C3c2ccc(-c3ccc(C(=O)N(C)C)cc3)cc2)c1 (stereo partly drawn) | 2.5
COc1ccc(-c2ccc([C@@H]3[C@H]4CN(C(=O)Cc5ccccn5)CC(=O)N4[C@H]3CO)cc2)cc1 | -0.28
Cc1cccc(-c2ccc([C@@H]3[C@@H](CO)N4CCCCN(C(=O)c5cccnc5)C[C@@H]34)cc2)c1 | -3.3*
CCC(=O)N1CC(=O)N2[C@H](C1)[C@@H](c1ccc(C#Cc3cccc(F)c3)cc1)[C@@H]2CO | -1.3
O=C(C1CCC1)N1CC(=O)N2[C@H](CO)[C@@H](c3ccc(-c4ccccc4F)cc3)[C@@H]2C1 | -9.1*
O=C(C[C@H]1CC[C@@H]2[C@H](COC[C@@H](O)CN2CCC(F)(F)F)O1)NCc1ccc2c(c1)OCO2 | 0.45
COc1cccc(C#Cc2ccc([C@@H]3[C@@H](C#N)N(C(=O)c4ccccn4)[C@H]3CO)cc2)c1 | 1.5
COc1cccc(-c2ccc([C@H]3[C@H]4CN(C(=O)C5CCC5)CC(=O)N4[C@H]3CO)cc2)c1 | -5.7*
Cc1cccc(-c2ccc(C3[C@@H]4CN(C(=O)C5CCCCC5)C[C@H]3N4)cc2)c1 (stereo partly drawn) | -5.4*!
CCCNC(=O)N1[C@@H]2CNC[C@H]1C2c1ccc(-c2ccc(C)cc2)cc1 (stereo partly drawn) | -3.2*!
SMILES | IDE exosite inh
CCS(=O)(=O)N1CC(=O)N2[C@H](CO)[C@@H](c3ccc(C#CCC4CCCC4)cc3)[C@H]2C1 | 1.6
CNC(=O)C[C@H]1CC[C@H]2[C@@H](COC[C@H](O)CN2Cc2ccccc2F)O1 | 1.4
O=C(Nc1ccccc1F)N1CC(=O)N2[C@@H](CO)[C@H](c3ccc(C#Cc4ccccc4)cc3)[C@@H]2C1 | -8.9*
COc1ccc2c3c([nH]c2c1)[C@@H](CO)N(C(=O)CN1CCOCC1)CC31CCN(CC2CCCC2)CC1 | -0.27
CCC(=O)N1CCCCN2[C@H](CO)[C@H](c3ccc(C#Cc4ccccc4F)cc3)[C@@H]2C1 | -5.9*
CC(C)NC(=O)N[C@H]1CC[C@@H](CC(=O)NCCCN(C)C)O[C@H]1CO | -0.15
Cc1cccc(-c2ccc([C@@H]3[C@H]4CN(C(=O)Cc5ccccn5)CC(=O)N4[C@H]3CO)cc2)c1 | -15*
O=C1CN(Cc2ccc(F)cc2)C[C@@H]2[C@@H](c3ccc(-c4ccccc4F)cc3)[C@H](CO)N12 | -0.17
O=C(c1cccc(F)c1)N1CC(=O)N2[C@H](C1)[C@H](c1ccc(-c3cccnc3)cc1)[C@@H]2CO | 2.2
O=C(NC1CCCCC1)N1CC(=O)N2[C@H](CO)[C@@H](c3ccc(/C=C/c4ccccc4)cc3)[C@H]2C1 | -4.4*
COc1ccc([C@H]2C/C=C\C[C@@H](c3cccc(Cl)c3)NC(=O)[C@H](c3ccccc3)CC(=O)N2)c(OC)c1 | 0.99
O=C(C1CCC1)N1CC(=O)N2[C@H](CO)[C@@H](c3ccc(-c4cccnc4)cc3)[C@@H]2C1 | -1.9
COc1ccc(C#Cc2ccc([C@H]3[C@H](CO)N4C(=O)CN(C(C)=O)C[C@@H]34)cc2)cc1 | 2.3
O=C(c1ccc2c(c1)OCO2)N1C[C@@H]2[C@H](c3ccccc31)[C@H](CO)N2C(=O)CC1CC1 | -0.29
CN(C)C(=O)c1ccc(-c2ccc([C@H]3[C@H](CO)N4C(=O)CN(C(=O)CC5CC5)C[C@@H]34)cc2)cc1 | -1.9
CCC(=O)N1[C@@H](CO)[C@H](c2ccccc2)[C@@H]1CNC(=O)CN1CCOCC1 | 2.9
C[C@@H]1CCCCO[C@H](CN(C)C(=O)CCCN(C)C)[C@H](C)CN([C@@H](C)CO)C(=O)c2cc(NC(=O)Nc3ccc4c(c3)OCO4)ccc2O1 | 0.74
Cc1cccc(S(=O)(=O)N2[C@@H]3CNC[C@H]2C3c2ccc(-c3cncnc3)cc2)c1 (stereo partly drawn) | 1.9
O=C(Nc1ccccc1F)N1CC(=O)N2[C@H](CO)[C@@H](c3ccc(-c4ccccc4)cc3)[C@H]2C1 | -1.4
CCCNC(=O)N1CCC2(CC1)CN(Cc1cccc(OC)c1)[C@H](CO)c1[nH]c3cc(OC)ccc3c12 | -4.6*
COc1ccc(NC(=O)N2CCCCN3[C@@H](CO)[C@H](c4ccc(-c5ccccc5F)cc4)[C@@H]3C2)cc1 | -0.77
O=C(Nc1ccc(F)cc1)N1CC(=O)N2[C@H](CO)[C@H](c3ccc(-c4ccccc4)cc3)[C@@H]2C1 | 1.5
Cc1ccccc1S(=O)(=O)N1CCCCN2[C@H](CO)[C@@H](c3ccc(-c4cccc(F)c4)cc3)[C@@H]2C1 | -7.3*
O=C(Nc1ccccc1)N1CC(=O)N2[C@H](C1)[C@H](c1ccc(C#Cc3cccnc3)cc1)[C@@H]2CO | 0.89
COc1cc(CN2CC3(CN(C(=O)CN4CCOCC4)C3)c3c(n(C)c4cc(OC)ccc34)[C@H]2CO)cc(OC)c1 | -0.49
SMILES | IDE exosite inh
C[C@H]1CC(=O)N[C@@H](c2ccccc2)C/C=C\C[C@H](c2ccc3c(c2)OCO3)NC1=O | -1.1
Cc1ccc(S(=O)(=O)N(C)C[C@@H]2OCCCC[C@H](C)Oc3ccc(NC(=O)c4ccncc4)cc3C(=O)N([C@H](C)CO)C[C@H]2C)cc1 | 1.1
O=C1CNC[C@@H]2[C@@H](c3ccc(C#Cc4cccnc4)cc3)[C@@H](CO)N12 | 0.14
Cc1ccc(-c2ccc([C@@H]3[C@H](CO)N4CCCCN(C(=O)c5ccncc5)C[C@@H]34)cc2)cc1 | -1.2
CCS(=O)(=O)Nc1ccc2c(c1)C(=O)N(C)C[C@H](OC)[C@H](C)CN(C(=O)c1ccc3c(c1)OCO3)[C@@H](C)CO2 | 1.2
O=S(=O)(c1cccs1)N1CCCCN2[C@H](CO)[C@H](c3ccc(/C=C/c4ccccc4)cc3)[C@@H]2C1 | -0.12
COCC(=O)N1CCC2(CC1)CN[C@@H](CO)c1c2c2ccc(OC)cc2n1C | -0.72
CS(=O)(=O)N1CC(=O)N2[C@H](CO)[C@@H](c3ccc(C#Cc4ccccc4)cc3)[C@@H]2C1 | 2.4
